High-throughput results (PubChem BioAssay)
PINK1 expr mod – A Quantitative High throughput Screen to Identify Chemical Modulators of PINK1 Expression | PINK1 immunofluorescence, high-content cytometry, 24 h | Potency, µM (titrated, usually from 76.6 µM), inactives show at the top dose activation (PINK1 increase), usual class: activators | 410,000 compounds, 0.2% hits; active = well fitted activation curve with a large enough effect; inconclusive = small, poorly fitted or top-dose-only effect; cell line not stated here; also: % of control where 0% means no effect; nearly all actives have a fitted effect of over 65% in size
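Decision-based qHTS: stable cells, 24 h exposure to five compound concentrations, CCCP as control. Fixed cells stained for PINK1 plus nuclear, mitochondrial and cell markers, cytometer read.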
KB-3-1 tox – qHTS assay for MDR1-selective chemotherapeutics: Primary screen using the parental adenocarcinoma cell KB-3-1. KB-3-1 viability, CellTiter-Glo ATP luminescence, 72 h. Potency, µM (highest dose often 46.1 µM), most hits filed as cytotoxic. 400,000 compounds, 1.4% hits; also: % is scaled to controls: 0 for no effect and ±100 for the full control effect; nearly all actives have a fitted effect of over 60% in size
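Viability of parental KB-3-1 cells, measured by CellTiter-Glo luminescence, followed a 72 h incubation at 37 °C with pinned compounds in phenol-red-free DMEM containing 10% FBS.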
KB-V1 MDR tox – qHTS assay for MDR1-selective chemotherapeutics: Primary screen using the drug-selected MDR subline cells KB-V1. KB-V1 MDR cells viability, CellTiter-Glo, 72 h. Potency, µM (series often up to 46.1 µM), usual class: cytotoxic. 400,000 compounds, 3.4% hits. AID 1347076, 2019; also: % is scaled to controls: 0 for no effect and ±100 for the full control effect; nearly all actives have a fitted effect of over 60% in size
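qHTS viability screen in drug-selected KB-V1 MDR cells: 72 h compound treatment at 37 degrees C, ATP luminescence end point.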
SW480 rereplic – A quantitative high throughput screen for small molecules that induce DNA re-replication in SW480 colon adenocarcinoma cells. SW480 DNA re-replication, Hoechst DNA content imaging, 48 h. Potency, µM (highest dose often 46.1 µM), for the others: at the top dose re-replication activation, most hits filed as activators. 340,000 compounds, 1.8% hits. AID 624297, 2012; also: % of control where 0% means no effect; nearly all actives have a fitted effect of over 55% in size
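Hoechst fluorescence of nuclei (405 nm excitation, 500-530 nm emission) measured by plate-scanning imager after 48 hr compound exposure at 37 C; re-replication scored as increased number of nuclei with elevated intensity.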
MCF10A rereplic – A quantitative high throughput screen for small molecules that induce DNA re-replication in MCF 10a normal breast cells; Potency, µM (highest dose often 46.1 µM), for the others: top-dose activity, positive = re-replication, usual class: activators; AID 624296, 2012; 350,000 compounds, 2.9% hits; MCF 10A DNA re-replication, Hoechst nuclear intensity, 48 h; also: % of control where 0% means no effect; nearly all actives have a fitted effect of over 50% in size
* hit, by the source's call; i = inactive; u = inconclusive; x = no result shown; ! = not confirmed by another sample; [ ] = another dose, or the depositor's remark. Compounds with a hit are over-represented: about 6.7% of the library has one in this group of screens. Unless noted, calls follow the shape of the dose curve; as a rule, active = well fitted curve in the direction sought with a large enough effect; inconclusive = small, poorly fitted or top-dose-only effect, or another doubt; inactive = no such curve, though single readings can be large; an effect the other way counts as inactive or inconclusive. Potency is read from the fitted curve at half-maximal effect.

SMILES	PINK1 expr mod	KB-3-1 tox	KB-V1 MDR tox	SW480 rereplic	MCF10A rereplic
CC(=O)Nc1ccc(/C=C/c2ccnc3ccccc23)cc1	-1%	i	i	x	x
Clc1ccc(/C=N/NC(=Nc2ccccc2)c2ccccn2)c(Cl)c1	25%	i	u	-2%	u
CCCCN(CC)S(=O)(=O)c1ccc(C(=O)Nc2nnc(CSC)o2)cc1	-1%	u	i	u	u
Cc1ccc2oc(=O)c3cc(C(=O)N(Cc4ccccc4)C(C)C)sc3c2c1	1%	i	i	x	x
CCOC(=O)c1cc2c(=O)n3cccc(C)c3nc2n(CCOC)c1=NC(C)=O	0%	i	u	5.8µM*	3.7µM*
CCOC(=O)c1c(C)[nH]c(C2=NNC(=Nc3cccc(Cl)c3)SC2)c1C	x	x	x	21µM*	6.5µM*
C=CCn1c(=O)[nH]c2cc(C(=O)N3CCN(c4cccc(Cl)c4)CC3)ccc2c1=O	1%	u	12µM*	11%	17%
Cc1cccc(N=C2NC(=O)/C(=C/c3cccs3)S2)c1	1%	i	i	0%	u
Cc1ccc(OCC(=O)Nc2ccc(O)c(-c3nc4ccccc4o3)c2)cc1	-2%	u	u	-6%	16µM*
CCc1cccc2c1Sc1ccccc1CC2N1CCNCC1 (configuration not stated)	3%	u	13µM*	86%	u
CCc1cc2c(cc3c(=O)n(CC(=O)NCCc4ccccc4)ncn32)s1	1%	x	x	x	x
Cc1cccc(OCCNC(=O)c2cccc(Oc3ccc(C(F)(F)F)cc3[N+](=O)[O-])c2)c1	5%	18µM*	9.2µM*	3%	-2%
CSc1ccc(-c2nc3cnccn3c2Nc2ccc3c(c2)OCO3)cc1	-1%	u	23µM*	7%	5.8µM*
COC(=O)CNC(c1ccccc1)c1cc(Br)ccc1NC(=O)CNC(=O)OCc1ccccc1 (configuration not stated)	-1%	i	u	11%	u
COCCNS(=O)(=O)c1cc(OC)c(C)cc1C	2%	i	u	-44%	u
CCc1ccc(-c2nc(CN3CCC(C(=O)N4CCN(c5ccccc5)CC4)CC3)c(C)o2)cc1	-1%	i	8.2µM*	u	u
CCCn1nc(NC(=O)c2cccs2)c2cc3cc(C)ccc3nc21	2%	i	u	21µM*	18µM*
CC1=C(C(=O)N(C(C)C)C(C)C)CC(CC(=O)NCc2ccco2)C(=O)N1CCCN1CCCC1=O (configuration not stated)	0%	i	i	x	x
CN(C)/C=C/C(=O)c1ccccc1OCc1cnc(Cl)s1	0%	i	i	u	18µM*
COc1ccc(-c2nc3ccccc3o2)cc1NC(=O)c1ccc(OCC(C)C)cc1	1%	i	i	x	x
Cc1ccc2c(n1)sc1c(-c3ccc(Br)cc3)c(C#N)c(N)nc12	2%	i	i	2.3µM*	u
O=C(CSc1ncnc2ccccc12)NCc1ccco1	-2%	i	i	0%	-5%
CCN(C(=O)c1cc(Cl)ccc1Cl)C1CCS(=O)(=O)C1 (configuration not stated)	3%	i	18µM*	-23%	12%
Cc1ccc(CNC(=O)C(=O)NCC2OCCN2S(=O)(=O)c2ccc(Cl)cc2)cc1 (configuration not stated)	0%	u	u	9%	u
CC1(C(=O)NCc2ccccc2)Cc2c(-c3ccc4c(c3)OCO4)ccnc2O1 (configuration not stated)	6%	4.6µM*	2.1µM*	x	x
SMILES	PINK1 expr mod	KB-3-1 tox	KB-V1 MDR tox	SW480 rereplic	MCF10A rereplic
CCN(C1CCCCC1)S(=O)(=O)CCNC(=O)c1ccc(OC)cc1	2%	i	u	x	x
O=C(CSc1nnc(-c2ccc3c(c2)OCO3)n1-c1ccccc1)c1ccc(Cl)cc1	10%	i	16µM*	-1%	12%
Cc1ccccc1NC(=O)Cc1nc(COC(=O)c2ccc(S(C)(=O)=O)c([N+](=O)[O-])c2)cs1	-2%	u	i	13%	3.7µM*
O=C1C(O)CCN1Cc1ccccc1 (configuration not stated)	7%	i	i	-6%	-1%
Cc1ccccc1-n1nnnc1Sc1nnnn1-c1ccccc1	-3%	u	u	u	15µM*
COc1ccc(CNCc2ccccc2C(F)(F)F)cc1	5%	i	i	u	u
CN(Cc1cccs1)C(=O)COc1cccc2c1OC(C)(C)C2	-1%	i	18µM*	1%	-4%
O=C(N/N=C/c1ccc(O)cc1O)c1ccc(NC(=O)C2CCCCC2)cc1	16%	u	i	16µM*	u
S=C(Nc1ccc(Nc2ccccc2)cc1)NC1CCCCCC1	u	u	u	21µM*	13%
CCn1c(=N)n(CCOc2ccc(Br)cc2)c2ccccc21	-1%	x	x	x	x
O=C1N(Cc2ccc(F)cc2Cl)c2ccccc2C12OCCCO2	12%	u	18µM*	5%	24%
Cc1ccc(-n2c(N)c(S(=O)(=O)c3ccccc3)c3nc4ccccc4nc32)cc1	6%	i	i	-20%	-13%
NC(=O)C1(Nc2ccc(Br)cc2)CCCC1	-1%	i	i	-7%	-30%
COc1ccc(-c2c(-c3ccc(OCC(=O)NN)cc3O)n[nH]c2C)cc1OC	1%	i	i	-4%	17%
O=S(=O)(c1ccc2nc(Cc3cccc(C(F)(F)F)c3)[nH]c2c1)N1CCOCC1	2%[38.3 µM]	i	i	u	2.9µM*
CCOc1ccc(N(C(=O)CC(C)C)S(=O)(=O)c2ccc3c(c2)oc(=O)n3C)cc1	4%	u	u	x	x
COc1ccc(NC(=O)c2cc(-c3cc(F)ccc3OCC3CCCO3)n[nH]2)c(C)c1 (configuration not stated)	3%	i	i	x	x
Cc1cccc(C)c1OCC(O)CN1CCC(CN2C(=O)c3cccc4cccc(c34)C2=O)CC1 (configuration not stated)	-2%	21µM*	u	u	u
Cc1ccc(C)c(S(=O)(=O)N2CCN(C(=O)c3cc(-c4cccs4)nn3-c3ccccc3)CC2)c1	1%	u	6.5µM*	-1%	u
CCc1ccc(OCC(=O)Nc2cc(S(=O)(=O)CC)ccc2O)cc1	4%	i	16µM*	-9%	-10%
CCCCCCCCn1c(=O)c(C(=O)OC)c(N)c2ccccc21	3%	u	u	-12%	21µM*
COc1cccc(N2CCN(C(=O)c3cn(Cc4ccccc4)nc3-c3cccnc3)CC2)c1	5%	1.8µM*	u	4.1µM*	5.2µM*
c1coc(-c2nn3c(-c4ccco4)nnc3s2)c1	1%	i	u	-9%	-1%
